From PubChem BioAssay
An excerpt weighted towards active compounds, which were near 5.3% of everything screened.
HIF act = HIF pathway transcriptional activation | U2OS HRE-luciferase reporter, luminescence; normalized: DMSO 0%, desferrioxamine 100% | activation, % at 7.5 µM (by protocol) | 300,000 tested, 0.32% active | AID 1910;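 active = mean activation of at least 10% of the iron chelator positive control signal, with at least half of replicates also reaching 10%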
ALR H2O2 inh = inhibitors of human sulfhydryl oxidase ALR. purified ALR, DTT oxidation, H2O2 HRP-luminol luminescence. inhibition, % (test concentration not listed). 290,000 tested, 3.8% active. AID 485317;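 active = mean replicate inhibition above about 79%, with every replicate also reaching it, limit read from the data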
Target sequence (P55789 whole entry, looked up): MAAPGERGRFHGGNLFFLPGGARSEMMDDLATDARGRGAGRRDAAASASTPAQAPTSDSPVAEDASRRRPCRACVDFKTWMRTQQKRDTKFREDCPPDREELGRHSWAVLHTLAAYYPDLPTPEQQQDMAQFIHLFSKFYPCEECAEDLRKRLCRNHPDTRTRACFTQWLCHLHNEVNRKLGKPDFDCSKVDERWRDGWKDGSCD
Mot1-301 SUMO = SUMOylation pathway inhibition by Mot1-301 growth rescue; 320,000 tested, 1% active; growth rescue, % at 18.8 µM; S. cerevisiae Mot1-301 growth rescue, ATP luminescence, 38.5C; percent above DMSO median, 100 means doubled;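 active = every valid replicate shows activation above 250% relative to neutral control wells; inactive = the rest, any valid replicate at or below 250%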
PfM18AAP inh = PfM18AAP enzyme inhibition; recombinant PfM18AAP, H-Glu-NHMec fluorogenic cleavage; inhibition, % at 7.35 µM; 290,000 tested, 1.2% active; AID 1822;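 active = inhibition above the campaign mean inhibition over all tested compounds plus 3 SD, cut at about 28% in these data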
Numbers stand for hits.

CCOC(=O)c1c(N)sc(C(O)(C(F)(F)F)C(F)(F)F)c1-c1ccccc1 was read as HIF act inactive, Mot1-301 SUMO inactive and PfM18AAP inh inactive.
CC(C)c1ccc(NC2CCCN(C(=O)c3ccco3)C2)cc1 (configuration not stated) was read as HIF act inactive, ALR H2O2 inh inactive, Mot1-301 SUMO inactive and PfM18AAP inh inactive.
For CC(=O)N1CCN(c2nnc(-c3ccc(C)cc3)c3ccccc23)CC1 the results were HIF act inactive, ALR H2O2 inh inactive, Mot1-301 SUMO inactive and PfM18AAP inh inactive.
For CC(C)N1C(=O)CC(Nc2ccc(N3CCOCC3)cc2)C1=O (configuration not stated) the results were HIF act inactive, ALR H2O2 inh 99.2, Mot1-301 SUMO inactive and PfM18AAP inh inactive.
`O=C(CNc1n[nH]c(=O)[nH]c1=O)N/N=C/C=C/c1ccccc1` gave HIF act inactive, ALR H2O2 inh inactive, Mot1-301 SUMO inactive and PfM18AAP inh inactive.
Screening Cc1nn(-c2ccccc2)c2[nH]c(=O)c(CNCCN3CCOCC3)cc12 returned HIF act inactive, ALR H2O2 inh 91.0, Mot1-301 SUMO inactive and PfM18AAP inh inactive.
For COc1ccc(NC2CCCN(C(=O)c3c(C)noc3C)C2)cc1 (configuration not stated) the results were HIF act inactive, ALR H2O2 inh 98.8, Mot1-301 SUMO inactive and PfM18AAP inh inactive.
Screening CC(C)CCc1c(O)nc(SCC(=O)N2CCCCCC2)[nH]c1=O returned HIF act inactive, ALR H2O2 inh 87, Mot1-301 SUMO inactive and PfM18AAP inh inactive.
`CCCN(CCC)C1=CC(=[N+]2CCCC2)CC(C)(C)C1` gave HIF act inactive, ALR H2O2 inh inactive, Mot1-301 SUMO inactive and PfM18AAP inh inactive.
Screening COc1cccc(/C=N/N2CCN(C3c4ccccc4-c4ccccc43)CC2)c1O returned HIF act inactive, ALR H2O2 inh inactive, Mot1-301 SUMO inactive and PfM18AAP inh inactive.
Screening CCOc1ccc(NCc2cccn2-c2nnc(N3CCC(C(=O)NCCCN4CCCCC4)CC3)s2)cc1 returned HIF act inactive, ALR H2O2 inh 98.8, Mot1-301 SUMO inactive and PfM18AAP inh inactive.
`Oc1ccc(N=Nc2ccccc2)o1` gave HIF act inactive, ALR H2O2 inh inactive, Mot1-301 SUMO 313 and PfM18AAP inh inactive.
Screening COc1ccccc1NC(=O)c1cnc(SCC(=O)NCCc2ccccc2)n(C)c1=O returned HIF act inactive, ALR H2O2 inh inactive and Mot1-301 SUMO inactive.
For CC(C)(C)OC(=O)NCCCC[C@H](NC(=O)c1nc[nH]c1C(=O)N1CCN(c2ccccc2)CC1)C(=O)OC(C)(C)C the results were HIF act inactive, ALR H2O2 inh inactive and Mot1-301 SUMO inactive.
Screening CCN(CCCNC(=O)c1c(C)cc(=O)oc1C)c1cccc(C)c1 returned HIF act inactive, ALR H2O2 inh 100, Mot1-301 SUMO inactive and PfM18AAP inh inactive.
Cc1ccc(-n2c(N)c(C(=O)NCc3ccco3)sc2=S)cc1 was read as HIF act inactive, ALR H2O2 inh inactive, Mot1-301 SUMO inactive and PfM18AAP inh inactive.
`CCCC(=O)NCCc1ccc(F)cc1` gave HIF act inactive, Mot1-301 SUMO inactive and PfM18AAP inh inactive.
`CN1CCN(/N=C/c2nc(-c3ccccc3Cl)n3ccccc23)CC1` gave HIF act inactive, ALR H2O2 inh 98, Mot1-301 SUMO inactive and PfM18AAP inh inactive.
For COc1cc(/C=C2\SC(=S)N(CCCCC(=O)O)C2=O)ccc1OS(=O)(=O)c1ccc(C)cc1 the results were HIF act inactive, ALR H2O2 inh inactive and Mot1-301 SUMO inactive.
Screening COc1cccc(-c2nc(CS(=O)(=O)CC(=O)NCc3ccc4c(c3)OCO4)c(C)o2)c1 returned HIF act inactive, ALR H2O2 inh 95.4, Mot1-301 SUMO inactive and PfM18AAP inh inactive.
COc1ccc(Cl)cc1S(=O)(=O)N1CCC(C(=O)NC2CCCC2)CC1 was read as HIF act inactive, ALR H2O2 inh inactive, Mot1-301 SUMO inactive and PfM18AAP inh inactive.
For Cc1nn(C)c(C)c1C1C(C#N)=C(N)OC2=C1C(=O)CCC2 (configuration not stated) the results were Mot1-301 SUMO 311.2 and PfM18AAP inh inactive.
Screening O=C(Nc1cc(Cl)ccc1Oc1ccccc1)C1=COCCO1 returned HIF act inactive, ALR H2O2 inh inactive and Mot1-301 SUMO inactive.
